{"source": "PubChem BioAssay (NCATS)", "note": "Records with an inconclusive call do not appear. Where a call stands in place of a potency, no number is given. Activity calls are given as the source filed them. Calls come from the whole dose curve; as a rule, active = well fitted inhibition curve with a large enough effect; inconclusive = small, poorly fitted or top-dose-only effect; inactive = no such curve, though single readings can be large or run the other way. Potency is the fitted concentration of half-maximal effect.", "data": [{"molecular_target": "Tumor susceptibility gene 101 protein (Homo sapiens) (UniProt Q99816)", "sequence (Q99816 whole entry, looked up)": "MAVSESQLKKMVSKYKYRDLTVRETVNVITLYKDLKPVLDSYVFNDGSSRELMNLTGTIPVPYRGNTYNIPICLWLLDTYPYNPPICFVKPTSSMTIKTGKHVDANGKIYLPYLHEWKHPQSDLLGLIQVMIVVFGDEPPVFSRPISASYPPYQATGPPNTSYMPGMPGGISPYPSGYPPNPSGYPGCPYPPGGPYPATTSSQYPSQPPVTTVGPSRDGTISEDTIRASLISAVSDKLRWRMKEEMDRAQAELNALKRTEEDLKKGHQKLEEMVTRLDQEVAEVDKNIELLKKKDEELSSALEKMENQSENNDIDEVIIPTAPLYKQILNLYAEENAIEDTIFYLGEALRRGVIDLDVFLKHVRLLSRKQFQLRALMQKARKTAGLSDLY", "assay": "qHTS Assay for Iinhibitors of HIV-1 Budding by Blocking the Interaction of PTAP/TSG101: Hit Validation (AID 651600); note: nearly all actives have a fitted effect of over 70% in size", "conditions": "PTAP peptide/TSG101 UEV interaction, biochemical assay; series mostly up to 57.5 µM", "outline": "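Measuring PTAP–Tsg101 interaction by FP: protein at 10 uM and fluorescent peptide at 50 nM (final), buffer 10 mM HEPES pH 7.5 with 0.15 M NaCl, 3 mM EDTA, 0.1 mM TCEP, 0.01% Tween 20; 20 min incubation, r.t.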", "values": [{"smiles": "Nc1cccc2c(O)cc(S(=O)(=O)O)cc12", "Potency": "18.3 µM (active)"}, {"smiles": "CCn1cc(C=C2C(=O)c3ccccc3C2=O)c2ccccc21", "Potency": "14.6 µM (active)"}, {"smiles": "CCN(CC)c1ccc(/C=c2\\sc3nc4ccccc4n3c2=O)c(O)c1", "Potency": "inactive"}, {"smiles": "O=C(O)c1ccccc1-c1ccc(/C=C/c2cc(C(F)(F)F)[nH]c(=O)n2)o1", "Potency": "inactive"}, {"smiles": "COc1ccc2ccccc2c1C(O)c1nccn1C", "note": "(centres undefined)", "Potency": "8.19 µM (active)"}, {"smiles": "CCc1ccc[n+](-c2[nH]c(=O)sc2/C=N/NC([S-])=Nc2ccccc2)c1", "Potency": "14.6 µM (active)"}]}, {"molecular_target": "Rap guanine nucleotide exchange factor 3 (Homo sapiens) (UniProt O95398)", "sequence (O95398 whole entry, looked up)": "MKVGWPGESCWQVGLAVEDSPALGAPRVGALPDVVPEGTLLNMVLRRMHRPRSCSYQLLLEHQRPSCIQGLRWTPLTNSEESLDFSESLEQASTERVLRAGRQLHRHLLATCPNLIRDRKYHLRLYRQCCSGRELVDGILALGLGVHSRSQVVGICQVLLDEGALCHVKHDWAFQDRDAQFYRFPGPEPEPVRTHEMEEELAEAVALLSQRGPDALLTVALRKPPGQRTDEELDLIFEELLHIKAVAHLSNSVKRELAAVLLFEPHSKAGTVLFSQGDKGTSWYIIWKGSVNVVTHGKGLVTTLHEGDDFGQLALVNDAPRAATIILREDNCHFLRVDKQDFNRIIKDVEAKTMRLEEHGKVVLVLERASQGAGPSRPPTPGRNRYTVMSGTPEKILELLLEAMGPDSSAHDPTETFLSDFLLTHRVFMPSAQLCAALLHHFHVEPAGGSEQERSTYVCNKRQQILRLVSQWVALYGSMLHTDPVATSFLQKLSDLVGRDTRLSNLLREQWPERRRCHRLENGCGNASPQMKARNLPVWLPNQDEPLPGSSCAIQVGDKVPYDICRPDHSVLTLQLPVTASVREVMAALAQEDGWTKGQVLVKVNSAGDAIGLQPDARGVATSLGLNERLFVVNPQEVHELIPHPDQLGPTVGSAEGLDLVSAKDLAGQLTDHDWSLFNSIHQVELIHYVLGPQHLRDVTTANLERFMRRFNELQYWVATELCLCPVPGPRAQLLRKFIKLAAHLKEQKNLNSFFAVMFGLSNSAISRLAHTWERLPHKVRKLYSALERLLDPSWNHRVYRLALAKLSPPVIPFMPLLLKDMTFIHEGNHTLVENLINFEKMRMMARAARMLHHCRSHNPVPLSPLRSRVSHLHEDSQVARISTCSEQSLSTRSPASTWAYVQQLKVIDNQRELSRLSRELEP", "assay": "Confirmatory qHTS for antagonist of cAMP-regulated guanine nucleotide exchange factor 3 (EPAC1) (AID 1645880); note: nearly all actives have a fitted effect of over 55% in size", "conditions": "EPAC1 Rap1B-BODIPY-GDP exchange, fluorescence; activity, negative = inhibition: at 115 µM (top of the series)", "outline": "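Released BODIPY-GDP fluoresces less than Rap1-bound BODIPY-GDP; the signal is followed at 480/540 nm at 5-min intervals over 30 min, after 5 min at room temperature. Reactions contain 100 nM EPAC1, 250 nM RAP1B-BODIPY-GDP and 50 uM GDP; results are normalized to ATA and DMSO.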", "values": [{"smiles": "COc1ccccc1NC(=O)Cc1ccc(-c2ccccc2)cc1", "Potency": "inactive"}, {"smiles": "CCCc1nn2c(=O)cc(COC(=O)c3ccc(NC(=O)COc4ccccc4F)cc3)nc2s1", "Potency": "inactive"}, {"smiles": "CCCCn1nnnc1C(c1cc2ccccc2o1)N1CCCC1", "note": "(centres undefined)", "Potency": "inactive"}, {"smiles": "Cc1ccn2c(-c3csc(NCc4ccccc4)n3)c(C)nc2c1", "Potency": "inactive"}, {"smiles": "CC(=O)N1N=C2c3ccccc3CCC2C1c1cccs1", "note": "(centres undefined)", "Potency": "inactive"}, {"smiles": "Nc1cccc2c(O)cc(S(=O)(=O)O)cc12", "Potency": "13.5 µM (active)"}, {"smiles": "Cc1ccc(N2CC(NC(=O)C(=O)c3c[nH]c4ccccc34)CC2=O)cc1C", "note": "(centres undefined)", "Potency": "inactive"}, {"smiles": "COc1ccc(NC(=O)CSc2ccccc2)cc1S(=O)(=O)N1CCCCC1", "Potency": "inactive"}, {"smiles": "O=C(c1ccccc1F)n1c2c(c3ccccc31)CCCC2", "Potency": "inactive"}, {"smiles": "Cn1ccc2c(N3CCCCCCC3)cc3c(c21)C1CCC3O1", "note": "(centres undefined)", "Potency": "inactive"}, {"smiles": "CCOc1nc(-c2ccccc2Cl)nc2ccccc12", "Potency": "inactive"}, {"smiles": "CCOc1ccc(S(=O)(=O)N2CCCCC2)c(C)c1C", "Potency": "inactive"}, {"smiles": "CCn1cc(C=C2C(=O)c3ccccc3C2=O)c2ccccc21", "Potency": "inactive"}]}]}
